According to PubChem BioAssay:
Where “and” joins values, the source holds several entries; their conditions need not be identical. Equal values may be shown once. Records with an inconclusive call do not appear. For some assays here: Potency and affinity values are given separately. Some compounds were tested as several samples or in several runs, with calls that do not always agree. Calls of active or inactive are those of the source.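 How the source made its calls, unless noted: active means normalized viability below 100% at a tested concentration; inactive means the rest.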

Key:
[1] = growth inhibition of DIPG glioma cells, dose response, cell-based, SU-DIPG-IV, MIPE4.0, CellTiter-Glo, qHTS (AID 1347063; cut-off not given, nearly all actives have AC50 up to about 30 µM;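 further: compound exposure lasted 48 hours before the viability readout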); settings: SU-DIPG-IV viability, CellTiter-Glo ATP luminescence
[2] = viability loss in pontine glioma line – cell-based, SU-DIPG-XXV, MIPE5.0, CellTiter-Glo, qHTS, dose response (AID 1347065; cut-off not given, nearly all actives have AC50 up to about 26 µM;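 further: cells exposed to compound for 48 hours before ATP readout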); settings: CellTiter-Glo ATP luminescence
[3] = JHH-DIPG-1 glioma cell viability, MIPE5.0 library, CellTiter-Glo luminescence, qHTS (AID 1347067; cut-off not given, nearly all actives have AC50 up to about 26 µM;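 further: cells exposed to compound for 48 hours before readout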); settings: JHH-DIPG-1 glioma viability, CellTiter-Glo ATP luminescence
[4] = SU-DIPG-XXV glioma cell viability, MIPE5.0 library, qHTS (AID 1347068; cut-off not given, nearly all actives have IC50 up to about 30 µM;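 on IC50: cells exposed to compound for 48 hours before viability readout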)
[5] = SU-DIPG-VI glioma cell viability, MIPE4.0 library, CellTiter-Glo luminescence, qHTS (AID 1347066; cut-off not given, nearly all actives have AC50 up to about 30 µM;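 further: cells exposed to compound for 48 hours before readout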); settings: CellTiter-Glo ATP luminescence
[6] = polyglutamine-triggered caspase-3 activation inhibitors, cell-based (AID 1583); settings: polyglutamine-induced caspase-3 activation, cell assay; stronger effect = higher value;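 tested at 10 µM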
[7] = suppressors of polyQ aggregation in yeast, 75Q-TubU reporter (AID 1593); settings: Yeast 75Q polyglutamine aggregation reporter
[8] = rescue of polyQ-huntingtin neuronal dysfunction in worms, whole organism, C. elegans mechanosensory neurons, N-terminal huntingtin (AID 1599); settings: touch response, stronger effect = higher value
[9] = inhibitors of mitochondrial cytochrome c release, biochemical, purified mitochondria (AID 1603); settings: stronger effect = lower value;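 further: mouse liver mitochondria challenged with calcium chloride; signal normalized to the plate average as 100%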
[10] = inhibitors of polyQ protein aggregation (AID 1604); settings: polyglutamine-induced protein aggregation inhibition assay; stronger effect = higher value; tested at 2.5 µM
[11] = enhancers of glutamate uptake in motor neurons, MN-1 cell line (AID 1612); settings: MN-1 motor neuron cells, stronger effect = higher value;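 further: tested at 1 µM final; 0% = mean of DMSO vehicle wells on each plate; positive means more glutamate uptake than control and negative means less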
[12] = reducers of polyQ inclusions in PC12 cells, cell-based, NGF-treated PC12, GFPQ80 (AID 1614); settings: PC12 NGF-treated GFP-polyQ80 inclusion reduction;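 further: lower means fewer inclusions and 0 means no inclusions at all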
[13] = suppressors of polyglutamine aggregation in yeast, 75Q-TubH (AID 1616); settings: S. cerevisiae 75Q-TubH polyglutamine aggregation suppression; stronger effect = higher value
[14] = growth inhibition of DIPG glioma cells, dose response, cell-based, JHH-DIPG-1, MIPE4.0, CellTiter-Glo, qHTS (AID 1347062; cut-off not given, nearly all actives have AC50 up to about 27 µM;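 on AC50: cells exposed to compound for two days before readout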); settings: JHH-DIPG-1 viability, CellTiter-Glo ATP luminescence
[15] = growth inhibition of DIPG glioma cells, dose response, cell-based, SU-DIPG-XIII, MIPE5.0, CellTiter-Glo, qHTS (AID 1347064; cut-off not given, nearly all actives have AC50 up to about 23 µM;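 further: cells exposed to compound for 48 hours before the viability read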); settings: SU-DIPG-XIII viability, CellTiter-Glo ATP luminescence
[16] = sensitizers of A549 cells to miR-34 induction, primary screen, imaging, A549 dox-inducible miR-34, nuclei and caspase counts (AID 1347080;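 active means compounds whose cell count with miR-34 switched on is under 0.7 times the count with it off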); settings: A549 miR-34 inducible, Hoechst nuclei count, 48 h
[17] = survival rescue of mitochondrial mutant cells in low glucose, primary screen, MELAS cybrids, Rieske KO mouse fibroblasts, CellTiter-Glo (AID 1508586;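 active means mean z-score across replicates of 1.96 or higher in either the MELAS or the Rieske mutant cell line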;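 further: z relative to plate mean and SD of compound and empty wells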)
[18] = circadian clock period modulators, cell-based, LOPAC library, luminescence reporter (AID 2774; call rule not given here;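 further: values are relative to mean of DMSO wells on each plate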); settings: circadian reporter cells, at 7 µM, actives lie on both sides
[19] = system: Hepatitis C virus NS3 helicase; assay: HCV NS3 helicase inhibitors, primary screen, biochemical, fluorescence polarization, LOPAC1280 library (AID 687035; in the data active means inhibition above about 37%); settings: Purified HCV NS3 helicase, Cy5-dT15 ssDNA binding fluorescence polarization; stronger effect = higher value; concentration not given here
[20] = Cy5 fluorescence quenching or enhancement artefacts, artefact control for HCV NS3 helicase inhibitor project, biochemical, LOPAC1280 (AID 687037; call rule not given here); settings: Cy5-DNA-NS3h complex fluorescence interference counterscreen
[21] = inhibitors of Cryptococcus chitosan production, flow cytometry, Cibacron Brilliant Red staining (AID 1347148; call rule not given here;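 further: compound exposure lasted three days at 37 degrees C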); settings: Cryptococcus neoformans chitosan, stronger effect = lower value; at 10 µM unless noted
[22] = phospholipid biosynthesis inhibitors in animal cells, primary screen, cell-based, LOPAC library, screen 4 (AID 1347384; call rule not given here); settings: phospholipid biosynthesis inhibition screen, at 10 µM
[23] = viability rescue of complex I mutant cybrids, primary screen, cell-based, galactose medium, ATP luminescence (AID 1645843;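 active means z-score of at least 1.8 in each of two replicates, scored against plate mean and spread of sample wells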;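 further: positive z means more ATP and so rescue of galactose-driven cybrid death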); settings: complex I mutant cybrid cells, 72 h, stronger effect = higher value
[24] = kinase inhibitors against Plasmodium liver-stage infection, cell-based, known kinase inhibitor set, luminescence, hepatoma host viability (AID 624392; call rule not given here;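 further: infected cells incubated roughly two days before readout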); settings: Plasmodium liver stage in hepatoma cells, luciferase luminescence, concentration not given here; liver cell % of control: measured here: host liver cell viability; parasite % of control: stronger effect = lower value
[25] = modifiers of HSF1 nuclear foci, imaging, Selleck Cancer Library (AID 1347162; in the data active means plate-normalised HSF1 focus index below about 0.46); settings: human cells, at 10 µM; SSMD: measured here: HSF1 foci SSMD mean; cell count: measured here: cell number; plate-normalised HSF1 focus index: stronger effect = lower value
[26] = ovarian cancer cell viability with rucaparib, profiling panel, oncology-focused library, rucaparib conditional (AID 1508598); settings: patient-derived ovarian cancer cells, CellTiter-Glo viability, 144 h, stronger effect = lower value
[27] = stronger effect = lower value, cell number ratio, induced over uninduced
[28] = measured here: relative caspase fold change +Dox/-Dox
[29] = measured here: total cells with miR-34 induction, stronger effect = lower value
[30] = measured here: total cells without miR-34 induction
[31] = MELAS cybrid survival, CellTiter-Glo 48 h, stronger effect = higher value
[32] = Rieske KO mouse fibroblast survival, CellTiter-Glo 72 h

For `CO[C@H]1C[C@@H]2CC[C@@H](C)[C@@](O)(O2)C(=O)C(=O)N2CCCC[C@H]2C(=O)O[C@H]([C@H](C)C[C@@H]2CC[C@@H](OCCO)[C@H](OC)C2)CC(=O)[C@H](C)/C=C(/C)[C@@H](O)[C@@H](OC)C(=O)[C@H](C)C[C@H](C)/C=C\C=CC=C1C`, the AC50 [1] was 8.33 µM (active), the AC50 [2] was 23.5 µM (active) and the AC50 [3] was 29.5 µM (active). The IC50 [4] was 23.5 µM (active).

In the case of `CNC(=O)[C@H](CC1=CN=C2C=CCC=C12)NC(=O)[C@@H](CC(=O)NO)CC(C)C`, the AC50 [1] is reported as 0.0372 µM (active) and the AC50 [5] is reported as 0.0332 µM (active).

`COc1ccc2c(c1OC)C(=O)OC2[C@H]1c2c(cc3c(c2OC)OCO3)CCN1C` (some centres not stated) showed an inhibition [6] of -3.24%, a score [7] of 1.28 and a rescue above control [8] of -2.5. The cytochrome c release ratio [9] was 0.93, the inhibition of aggregation [10] was 66.2% and the glutamate uptake change [11] was -10.2%. The inclusion score [12] was 2, the aggregation suppression score [13] was 1.38 and the AC50 [14] was 1.87 µM (active).

With `Cc1c(C(=O)N2CCOc3ccc(-c4ccc(N)nc4)cc3C2)ccc(S(C)(=O)=O)c1F` the AC50 [15] was 2.95 µM (active) and the AC50 [2] was 4.17 µM (active).

For `CNC(=O)c1c(C)oc2cc(Oc3ncnc4cc(OC)c(OC)cc34)ccc12`, the AC50 [15] was 9.34 µM (active) and the AC50 [2] was 6.61 µM (active).

In the case of `CCNC(=O)Nc1ccc(Oc2ncnc(N)c2/C=N/OC)cc1Cl`, the outcome [14] is reported as “inactive”, the outcome [5] is reported as “inactive” and the outcome [4] is reported as “inactive”.

In the case of `COc1ccc(CCC(=O)Nc2nc3ccc(Cl)cc3s2)cc1OC`, the outcome [14] is reported as “inactive”, the outcome [3] is reported as “inactive” and the outcome [4] is reported as “inactive”. The fold change [16, 27] was 0.879 (inactive), the fold change [16, 28] was 0.345 and the cell count [16, 29] was 7570. The cell count [16, 30] was 8610, the z-score [17, 31] was 1.34 (inactive) and the z-score [17, 32] was -0.214.

With `Cc1ccc(S(=O)(=O)N[C@@H](Cc2ccccc2)C(=O)CCl)cc1` the period change [18] was -0.14 h (inactive), the inhibition [19] was -4% (inactive) and the fluorescence ratio (interference) [20] was 1 (inactive). The AC50 [1] was 18.7 µM (active), the AC50 [2] was 18.6 µM (active) and the AC50 [5] was 20.9 µM (active). The AC50 [3] was 23.5 µM (active), the fold change [16, 27] was 1.17 (inactive) and 1.22 (inactive) and the fold change [16, 28] was 0.738 and 0.849. For the same molecule, the cell count [16, 29] was 1870 and 962, the cell count [16, 30] was 1600 and 786 and the fold fluorescence [21] was 6.27 [at 142.1 µM] (inactive). The outcome [22] was “inactive” and the z-score [23] was -1.34 (inactive).

For `Cc1nc(N)sc1-c1ccnc(Nc2ccc(N3CCOCC3)cc2)n1`, the liver cell % of control [24] was 72.4% and 73.5% and 98.2%, the parasite % of control [24] was 0.414% (inactive) and 0.47% (inactive) and 0.326% (active) and the AC50 [1] was 20.9 µM (active). The AC50 [15] was 5.9 µM (active), the AC50 [2] was 2.63 µM (active) and the AC50 [3] was 14.8 µM (active). For the same molecule, the fold change [16, 27] was 0.855 (inactive), the fold change [16, 28] was 1.29 and the cell count [16, 29] was 1260. For the same molecule, the cell count [16, 30] was 1470, the SSMD [25] was 3.31 and the cell count [25] was 7110. The plate-normalised HSF1 focus index [25] was 1.12 (inactive), the z-score [17, 31] was 1.86 (inactive) and the z-score [17, 32] was -0.218. The viability ([26]; at 0.000305 µM, OCI-C5x cells, with rucaparib 10 µM, 100% = cells with rucaparib alone) was 109% (inactive), the viability ([26]; at 0.000305 µM, OCI-C5x cells, without rucaparib) was 111% (inactive) and the viability ([26]; at 0.000305 µM, OCI-P5x cells, with rucaparib 20 µM, 100% = cells with rucaparib alone) was 125% (inactive). For the same molecule, the viability ([26]; at 0.000305 µM, OCI-P5x cells, without rucaparib) was 120% (inactive), the viability ([26]; at 0.00122 µM, OCI-C5x cells, with rucaparib 10 µM, 100% = cells with rucaparib alone) was 110% (inactive) and the viability ([26]; at 0.00122 µM, OCI-C5x cells, without rucaparib) was 112% (inactive). For the same molecule, the viability ([26]; at 0.00122 µM, OCI-P5x cells, with rucaparib 20 µM, 100% = cells with rucaparib alone) was 115% (inactive), the viability ([26]; at 0.00122 µM, OCI-P5x cells, without rucaparib) was 120% (inactive) and the viability ([26]; at 0.00488 µM, OCI-C5x cells, with rucaparib 10 µM, 100% = cells with rucaparib alone) was 104% (inactive). For the same molecule, the viability ([26]; at 0.00488 µM, OCI-C5x cells, without rucaparib) was 112% (inactive), the viability ([26]; at 0.00488 µM, OCI-P5x cells, with rucaparib 20 µM, 100% = cells with rucaparib alone) was 117% (inactive) and the viability ([26]; at 0.00488 µM, OCI-P5x cells, without rucaparib) was 124% (inactive). For the same molecule, the viability ([26]; at 0.0195 µM, OCI-C5x cells, with rucaparib 10 µM, 100% = cells with rucaparib alone) was 104% (inactive), the viability ([26]; at 0.0195 µM, OCI-C5x cells, without rucaparib) was 95.4% (active) and the viability ([26]; at 0.0195 µM, OCI-P5x cells, with rucaparib 20 µM, 100% = cells with rucaparib alone) was 116% (inactive). The viability ([26]; at 0.0195 µM, OCI-P5x cells, without rucaparib) was 113% (inactive), the viability ([26]; at 0.0781 µM, OCI-C5x cells, with rucaparib 10 µM, 100% = cells with rucaparib alone) was 109% (inactive) and the viability ([26]; at 0.0781 µM, OCI-C5x cells, without rucaparib) was 108% (inactive). For the same molecule, the viability ([26]; at 0.0781 µM, OCI-P5x cells, with rucaparib 20 µM, 100% = cells with rucaparib alone) was 115% (inactive), the viability ([26]; at 0.0781 µM, OCI-P5x cells, without rucaparib) was 115% (inactive) and the viability ([26]; at 0.313 µM, OCI-C5x cells, with rucaparib 10 µM, 100% = cells with rucaparib alone) was 109% (inactive). The viability ([26]; at 0.313 µM, OCI-C5x cells, without rucaparib) was 110% (inactive), the viability ([26]; at 0.313 µM, OCI-P5x cells, with rucaparib 20 µM, 100% = cells with rucaparib alone) was 116% (inactive) and the viability ([26]; at 0.313 µM, OCI-P5x cells, without rucaparib) was 113% (inactive). For the same molecule, the viability ([26]; at 1.25 µM, OCI-C5x cells, with rucaparib 10 µM, 100% = cells with rucaparib alone) was 101% (inactive), the viability ([26]; at 1.25 µM, OCI-C5x cells, without rucaparib) was 113% (inactive) and the viability ([26]; at 1.25 µM, OCI-P5x cells, with rucaparib 20 µM, 100% = cells with rucaparib alone) was 113% (inactive). The viability ([26]; at 1.25 µM, OCI-P5x cells, without rucaparib) was 111% (inactive), the viability ([26]; at 5 µM, OCI-C5x cells, with rucaparib 10 µM, 100% = cells with rucaparib alone) was 107% (inactive) and the viability ([26]; at 5 µM, OCI-C5x cells, without rucaparib) was 108% (inactive). The viability ([26]; at 5 µM, OCI-P5x cells, with rucaparib 20 µM, 100% = cells with rucaparib alone) was 97% (active) and the viability ([26]; at 5 µM, OCI-P5x cells, without rucaparib) was 102% (inactive).
